This is an account of results in PubChem BioAssay (NCI).

Assay in all cases: NCI-60 one-dose screen, 48 h (100 = growth as untreated, 0 = no growth, -100 = all killed)
Details in all cases: 10 µM unless noted

Assay [1] deals with NCI-H23 lung.
Assay [2] has as its system NCI-H226 lung.
Assay [3] concerns NCI-H322M lung.
Assay [4] deals with HOP-62 NSCLC.
Assay [5] deals with NCI-H460 lung.
For assay [6], the system named is HOP-92 NSCLC.
The subject of assay [7] is NCI-H522 lung.
Assay [8] concerns A549/ATCC NSCLC.
Assay [9] deals with 786-0 renal.
Assay [10] concerns COLO 205 colon.

Structures are written as SMILES. This is part of a sample that, as a whole, favours compounds with a hit. Of some 83,000 tested, about 20% had one in any assay.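 A percent growth of 40 corresponds to 60% growth inhibition; 0 means no net growth; -100 means all cells died. Active threshold: below 10.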 A number with no mark means an inactive call. Activity calls are given as the source filed them.

As for `O=C(O)/C=C(\c1nc2ccc([N+](=O)[O-])cc2[nH]1)c1cc(Cl)ccc1O`, the growth in assay [1] is 4.9% (active); in assay [2], 34.4%; in assay [3] it was 33.6%; in [4], 42.8%; in assay [5] it was 14.4%; in [6], 8.34% (active). Moreover, the growth in [7] is 2.47% (active); in assay [8] it was 27%; in assay [9], 44%; in assay [10], 27.5%.

With `Cn1nc(C(F)(F)F)cc1-c1cc(Cl)c(OCc2ccc(Cl)cc2)c(-c2ccc(Cl)c(C(F)(F)F)c2)c1O`, the growth in assay [1] is 4.69% (active); in assay [2], -13.3% (active); in assay [3], 9.05% (active); in assay [4], -28.6% (active); in [5] it was 0.354% (active); in assay [6], -25.8% (active). For the same molecule, the growth was 1.3% (active) in [7], 13.2% in assay [8], -4.08% (active) in assay [9] and -78.6% (active) in [10].

Turning to `COc1cc(/C=C/C(=O)c2ccc(NC(=O)CSc3nnc(-c4ccc(Cl)cc4)n3-c3ccccc3)cc2)cc(OC)c1OC`, the growth was 55.9% in assay [1]; 82% in assay [2]; 96.5% in [3]; 96.5% in assay [4]; 80% in assay [5]; 97.9% in [6]. Also, the growth was 63.8% in assay [7], 69.8% in assay [8], 79% in assay [9] and 79.8% in [10].

Turning to `Cc1ccc(NC(=O)Cn2nncc2CN2C(=O)CSC2=O)cc1C`, the growth was 96.8% in [1]; 90.7% in assay [2]; 103% in assay [3]; 98.5% in assay [4]; 105% in [5]; 112% in [6]. Besides, the growth is 94.8% in [7], 102% in [8], 108% in assay [9] and 106% in [10].

For the molecule `C/C(=N\OC(=O)Nc1ccccc1)c1ccccc1`, the growth was 105% in [1]; 95.2% in assay [2]; 99.1% in assay [3]; 118% in assay [4]; 103% in assay [5]; 126% in [6]. Further, the growth in [7] was 98.6%; in [8], 88.3%; in [9], 99.3%; in assay [10] it was 114%.

Take `CC1=C(C(=O)Nc2ccc(F)cc2)C(c2ccc(Cl)cc2)C2=C(CC(C)(C)CC2=O)N1` (stereo not given): the growth in [1] is 86%; in assay [2], 84.1%; in assay [3] it was 102%; in assay [4], 97.2%; in [5] it was 96.4%; in [6], 62%. Also, the growth is 82.4% in assay [7], 78.3% in assay [8], 88.3% in assay [9] and 97% in assay [10].

For `CC(C)N=C1CCCC1C(=S)SSC(=S)C1CCCC1=NC(C)C` (stereo not given), the growth in [1] was 75.5%; in assay [2] it was 90.6%; in [3], 86.7%; in assay [4], 24.5%; in assay [5] it was 47.5%; in [6] it was 103%. Also, the growth was 8.07% (active) in assay [7], 71.1% in [8], 91.4% in assay [9] and 88.8% in assay [10].

Take `CCN(CC)C(Cl)=Nc1ccc(Cl)cc1`: the growth in [1] was 104%; in assay [2], 96.2%; in [3] it was 103%; in assay [4] it was 99.8%; in assay [5], 106%; in assay [6], 108%. The growth was 91.1% in assay [7], 97.3% in [8], 99.8% in assay [9] and 103% in assay [10].

As for `COCCn1c(Nc2ccc(C(=O)NO)cc2)nc2ccccc21`, the growth in assay [1] is 72.8%; in assay [2], 89.6%; in assay [3], 76.5%; in [4], 74.8%; in assay [5], 56.7%; in assay [6], 27.7%. Further, the growth in [7] is 30.9%; in assay [8], 69.2%; in assay [9] it was 84.4%; in assay [10], 50.7%.

For the molecule `CC(=O)c1cc(C(=O)c2ccc3c(c2)Sc2ccccc2N3)c2c(C)cccn12`, the growth was 27% in assay [1]; 47.8% in [2]; 37.4% in assay [3]; 19.1% in assay [4]; 6.41% (active) in assay [5]; 94% in assay [6]. Besides, the growth in assay [7] is 12.5%; in [8] it was 19.5%; in assay [9], 4.46% (active); in assay [10] it was -43.7% (active).

Consider `CC(=O)Nc1nonc1-c1nc2ccccc2n1Cc1ccc(C(C)(C)C)cc1`, for which the growth in assay [1] was 86.7%; in assay [2], 76.6%; in [3], 83%; in assay [4], 101%; in assay [5], 79.3%; in [6], 57.1%. The growth was 85.1% in assay [7], 72.2% in assay [8], 70.2% in assay [9] and 98.5% in [10].

As for `N#CC1=C(N)Oc2nc[nH]c(=O)c2C1c1cccs1` (stereo not given), the growth is 110% in assay [1]; 89% in [2]; 105% in assay [3]; 105% in assay [4]; 106% in [5]; 102% in [6]. Further, the growth in assay [7] was 97.6%; in assay [8], 95.7%; in [9] it was 103%; in [10] it was 106%.

For the molecule `CC(=O)N(C)c1ccc(Nc2cc(C)[nH]c3ccc4ncnc4c23)cc1`, the growth in assay [1] was 50.4%; in assay [2] it was 54.8%; in assay [3] it was 77%; in assay [4] it was 54.3%; in [5] it was 22.4%; in assay [6], -2.3% (active). The growth in assay [7] was 22.1%; in assay [8], 67.2%; in [9], 55.8%; in assay [10], 53.3%.

For `ClCc1cccc(CSc2ncnc3c2ncn3Cc2cccc(CCl)c2)c1`, the growth in assay [1] is 33.9%; in [2], -54.8% (active); in [3], 101%; in assay [4], -38.8% (active); in assay [5], 36.7%; in [6], 99.3%. Further, the growth was -69.8% (active) in assay [7], 88.7% in assay [8], 13% in assay [9] and 26.3% in [10].
